# Source: PubChem BioAssay
# Active and inactive are the calls of the source.
# Experiments:
# [1] = tested on: PRMT1 (protein arginine N-methyltransferase 1); assay: PRMT1 binders on small-molecule microarrays, primary screen, biochemical, small-molecule microarray, 635 nm fluorescence (AID 1088); conditions: small-molecule microarray binding, higher = more signal;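 note: binding of Prmt1 protein to compounds spotted on small-molecule microarray slides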
# [2] = yeast growth modulation, basal conditions, primary screen, YJM789 clinical isolate, OD600, 24 h (AID 1089);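 note: growth of clinical yeast isolate S. cerevisiae YJM 789 seeded 1000 cells per well; test concentration not given here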; conditions: S. cerevisiae YJM789 growth, higher = more signal, called active from +8 up or from −8 down
# [3] = fission yeast growth modulation, primary screen, strain 972, OD600, 24 h, no modulator (AID 1090);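 note: basal condition with compound alone and no growth modifier present; test concentration not given here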; conditions: S. pombe 972 growth, higher = more signal, called active from +8 up or from −8 down
# [4] = S. cerevisiae growth modulation with rapamycin, primary screen, strain BY4716, OD600, 96 h (AID 1091); conditions: higher = more signal, called active from +8 up or from −8 down; note: test concentration not given here
# [5] = target: Torsin-1A-interacting protein 2 (Homo sapiens) (UniProt Q8NFQ8); assay: LULL1 binders on small-molecule microarray, primary screen, cell lysate, human LULL1 lysate, 635/667 nm fluorescence (AID 1092); conditions: hLULL1 lysate binding, 635 nm fluorescence, higher = more signal;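 note: probe is lysate of COS7 cells overexpressing human LULL1; score merges per-feature 667 nm fluorescence with signal-to-noise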
# Chain of Torsin-1A-interacting protein 2 (Homo sapiens) (Q8NFQ8 whole entry, looked up): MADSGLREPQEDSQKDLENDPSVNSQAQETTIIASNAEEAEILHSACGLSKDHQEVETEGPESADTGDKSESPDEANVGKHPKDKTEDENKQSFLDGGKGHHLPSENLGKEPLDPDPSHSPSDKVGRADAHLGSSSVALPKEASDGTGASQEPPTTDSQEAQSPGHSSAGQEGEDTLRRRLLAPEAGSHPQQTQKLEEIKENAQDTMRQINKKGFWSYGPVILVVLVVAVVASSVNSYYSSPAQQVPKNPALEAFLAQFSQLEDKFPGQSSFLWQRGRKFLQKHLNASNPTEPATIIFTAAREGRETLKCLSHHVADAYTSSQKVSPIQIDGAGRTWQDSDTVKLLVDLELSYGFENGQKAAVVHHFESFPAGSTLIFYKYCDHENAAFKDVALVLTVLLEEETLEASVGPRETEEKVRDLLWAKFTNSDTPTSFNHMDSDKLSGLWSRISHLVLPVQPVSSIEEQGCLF
# [6] = E. coli growth modulation, two-sided OD650, primary screen, E. coli filamentation project, strain DRC41, 24 h (AID 1093); conditions: OD650, 24 h, higher = more signal, called active from +8 up or from −8 down;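 note: MC1000 strain lacking acrAB efflux and sulA so SOS filamentation is blocked; test concentration not given here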
# [7] = small-molecule microarray binders of probe aLefty2, primary screen, biochemical, biotinylated probe, 635/667 nm fluorescence (AID 1094); conditions: higher = more signal;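 note: score merges spot fluorescence near 667 nm with spot signal-to-noise ratio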
# [8] = tested on: Noggin (protein binding on small-molecule microarray); assay: Noggin binders on small-molecule microarray, primary screen, biochemical, 635/667 nm fluorescence (AID 1095); conditions: 635 nm fluorescence, higher = more signal;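 note: score merges 667 nm feature fluorescence with signal to noise over triplicate slides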
# [9] = target: Neurogenic locus notch homolog protein 3 (Homo sapiens) (UniProt Q9UM47); assay: NOTCH3 binders on small-molecule microarray, primary screen, biochemical, 635/667 nm fluorescence (AID 1096); conditions: NOTCH3 binding, 635 nm fluorescence, higher = more signal
# Chain of Neurogenic locus notch homolog protein 3 (Homo sapiens) (Q9UM47 whole entry, looked up): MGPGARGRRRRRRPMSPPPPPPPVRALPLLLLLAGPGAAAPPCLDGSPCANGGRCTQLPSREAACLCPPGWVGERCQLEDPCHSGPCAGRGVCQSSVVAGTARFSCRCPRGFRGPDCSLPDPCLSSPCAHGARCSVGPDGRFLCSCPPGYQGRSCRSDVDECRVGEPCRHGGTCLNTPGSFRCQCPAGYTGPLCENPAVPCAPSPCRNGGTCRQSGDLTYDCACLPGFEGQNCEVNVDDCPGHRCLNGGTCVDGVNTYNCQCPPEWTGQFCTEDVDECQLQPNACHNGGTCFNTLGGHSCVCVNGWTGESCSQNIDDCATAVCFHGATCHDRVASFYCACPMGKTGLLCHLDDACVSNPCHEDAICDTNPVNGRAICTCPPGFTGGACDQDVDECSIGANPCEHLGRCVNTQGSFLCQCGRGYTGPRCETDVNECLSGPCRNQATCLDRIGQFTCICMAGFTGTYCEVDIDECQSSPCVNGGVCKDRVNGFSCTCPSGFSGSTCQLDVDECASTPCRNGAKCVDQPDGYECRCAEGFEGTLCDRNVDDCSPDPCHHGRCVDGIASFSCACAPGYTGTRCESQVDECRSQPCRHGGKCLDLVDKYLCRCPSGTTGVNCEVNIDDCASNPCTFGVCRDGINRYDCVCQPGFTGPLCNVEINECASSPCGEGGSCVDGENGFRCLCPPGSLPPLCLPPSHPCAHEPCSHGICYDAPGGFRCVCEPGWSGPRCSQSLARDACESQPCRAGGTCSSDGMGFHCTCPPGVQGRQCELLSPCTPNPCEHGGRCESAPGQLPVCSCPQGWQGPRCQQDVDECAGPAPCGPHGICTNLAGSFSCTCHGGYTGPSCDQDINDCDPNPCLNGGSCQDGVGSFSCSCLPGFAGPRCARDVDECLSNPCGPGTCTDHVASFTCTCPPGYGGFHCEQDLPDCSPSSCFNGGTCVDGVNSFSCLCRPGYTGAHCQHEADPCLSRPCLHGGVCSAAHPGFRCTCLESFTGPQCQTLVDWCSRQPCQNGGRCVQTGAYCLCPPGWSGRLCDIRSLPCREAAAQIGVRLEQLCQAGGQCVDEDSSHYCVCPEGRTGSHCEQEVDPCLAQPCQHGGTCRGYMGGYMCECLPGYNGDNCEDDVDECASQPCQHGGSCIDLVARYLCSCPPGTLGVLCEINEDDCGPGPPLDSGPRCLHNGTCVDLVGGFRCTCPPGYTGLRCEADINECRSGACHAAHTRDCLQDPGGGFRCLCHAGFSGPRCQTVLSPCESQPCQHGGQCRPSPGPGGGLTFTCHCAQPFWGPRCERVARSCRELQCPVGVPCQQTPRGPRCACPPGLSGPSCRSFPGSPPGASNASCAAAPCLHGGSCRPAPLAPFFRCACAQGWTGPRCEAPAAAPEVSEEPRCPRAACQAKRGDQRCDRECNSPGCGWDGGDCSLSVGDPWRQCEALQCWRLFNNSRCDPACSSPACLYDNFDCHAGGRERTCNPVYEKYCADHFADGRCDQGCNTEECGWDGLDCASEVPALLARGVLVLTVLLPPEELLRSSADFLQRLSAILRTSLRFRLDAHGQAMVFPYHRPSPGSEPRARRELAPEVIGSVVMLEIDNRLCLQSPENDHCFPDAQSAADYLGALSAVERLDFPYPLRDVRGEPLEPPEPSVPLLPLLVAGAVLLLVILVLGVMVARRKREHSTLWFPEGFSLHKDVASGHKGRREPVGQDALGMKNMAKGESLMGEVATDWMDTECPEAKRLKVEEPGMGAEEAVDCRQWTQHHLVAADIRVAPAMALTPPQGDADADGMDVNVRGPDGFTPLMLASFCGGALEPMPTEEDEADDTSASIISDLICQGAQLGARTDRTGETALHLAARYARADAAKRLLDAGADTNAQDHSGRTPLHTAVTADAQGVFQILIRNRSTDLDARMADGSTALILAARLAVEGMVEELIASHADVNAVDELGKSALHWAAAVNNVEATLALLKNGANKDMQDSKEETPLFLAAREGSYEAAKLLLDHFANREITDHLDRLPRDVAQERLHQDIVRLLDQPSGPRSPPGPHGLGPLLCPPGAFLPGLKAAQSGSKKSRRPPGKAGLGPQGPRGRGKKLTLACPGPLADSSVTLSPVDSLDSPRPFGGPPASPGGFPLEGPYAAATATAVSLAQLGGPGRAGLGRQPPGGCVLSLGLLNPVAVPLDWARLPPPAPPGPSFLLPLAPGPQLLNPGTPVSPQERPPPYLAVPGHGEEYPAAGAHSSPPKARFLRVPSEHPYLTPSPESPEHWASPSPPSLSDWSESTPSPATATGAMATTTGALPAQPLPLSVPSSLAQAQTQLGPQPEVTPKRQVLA
# [10] = small-molecule microarray binders of probe aEGFR, primary screen, biochemical, biotinylated probe, 635/667 nm fluorescence (AID 1097); conditions: higher = more signal;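 note: probe is a biotinylated anti-EGFR antibody binding compounds printed on slides; score combines fluorescence near 667 nm and signal to noise of each spot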
# [11] = tested on: Plasmodium falciparum Sir2 (PF13_0152, Sir2A); assay: pfSir2 binders on small-molecule microarrays, primary screen, biochemical, small-molecule microarray, 635 nm fluorescence (AID 1098); conditions: small-molecule microarray binding, fluorescence 635 nm; higher = more signal;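 note: score merges spot fluorescence intensity with its signal-to-noise ratio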
# [12] = small-molecule microarray binders of probe aDKK1, primary screen, biochemical, biotinylated probe, 635/667 nm fluorescence (AID 1099); conditions: higher = more signal;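 note: score merges 667nm spot fluorescence with signal to noise across triplicate slides; reference of the scale not given here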
# [13] = small-molecule microarray binders of probe aCHRDL2, primary screen, biochemical, biotinylated probe, 635/667 nm fluorescence (AID 1100); conditions: higher = more signal
# [14] = splicing luciferase reporter signal modulators, primary screen, spliceosome inhibition project, cell-based, HEK293, splice +/- reporter (AID 1101); conditions: luminescence, 24 h, higher = more signal, called active from +8 up or from −8 down;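 note: HEK293 cells carrying a splicing-competent luciferase reporter gene; test concentration not given here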
# [15] = target: Fibroblast growth factor 10 (Homo sapiens) (UniProt O15520); assay: FGF10 binders on small-molecule microarrays, primary screen, biochemical, small-molecule microarray, 635 nm fluorescence (AID 1102); conditions: FGF10 binding, fluorescence 635 nm, higher = more signal
# Chain of Fibroblast growth factor 10 (Homo sapiens) (O15520 whole entry, looked up): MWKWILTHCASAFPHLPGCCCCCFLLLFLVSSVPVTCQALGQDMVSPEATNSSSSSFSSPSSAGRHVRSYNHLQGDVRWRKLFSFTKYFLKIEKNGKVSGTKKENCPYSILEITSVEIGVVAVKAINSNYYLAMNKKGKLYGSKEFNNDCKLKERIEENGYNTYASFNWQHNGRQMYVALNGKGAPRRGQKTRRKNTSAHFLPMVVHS
# [16] = tested on: glycogen synthase kinase-3 (GSK3A per assay name; protocol says GSK3B); assay: GSK3 binders on small-molecule microarrays, primary screen, biochemical, small-molecule microarray, 635 nm fluorescence, GSK3A (AID 1103); conditions: small-molecule microarray binding, fluorescence 635 nm; higher = more signal; note: the record names both GSK3A and GSK3B
# [17] = target: Epidermal growth factor receptor (Homo sapiens) (UniProt P00533); assay: EGFR binders on small-molecule microarrays, primary screen, biochemical, small-molecule microarray, 635 nm fluorescence (AID 1104); conditions: EGFR binding, higher = more signal;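 note: score merges 667 nm emission intensity with spot signal to noise over triplicate slides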
# Chain of Epidermal growth factor receptor (Homo sapiens) (P00533 whole entry, looked up): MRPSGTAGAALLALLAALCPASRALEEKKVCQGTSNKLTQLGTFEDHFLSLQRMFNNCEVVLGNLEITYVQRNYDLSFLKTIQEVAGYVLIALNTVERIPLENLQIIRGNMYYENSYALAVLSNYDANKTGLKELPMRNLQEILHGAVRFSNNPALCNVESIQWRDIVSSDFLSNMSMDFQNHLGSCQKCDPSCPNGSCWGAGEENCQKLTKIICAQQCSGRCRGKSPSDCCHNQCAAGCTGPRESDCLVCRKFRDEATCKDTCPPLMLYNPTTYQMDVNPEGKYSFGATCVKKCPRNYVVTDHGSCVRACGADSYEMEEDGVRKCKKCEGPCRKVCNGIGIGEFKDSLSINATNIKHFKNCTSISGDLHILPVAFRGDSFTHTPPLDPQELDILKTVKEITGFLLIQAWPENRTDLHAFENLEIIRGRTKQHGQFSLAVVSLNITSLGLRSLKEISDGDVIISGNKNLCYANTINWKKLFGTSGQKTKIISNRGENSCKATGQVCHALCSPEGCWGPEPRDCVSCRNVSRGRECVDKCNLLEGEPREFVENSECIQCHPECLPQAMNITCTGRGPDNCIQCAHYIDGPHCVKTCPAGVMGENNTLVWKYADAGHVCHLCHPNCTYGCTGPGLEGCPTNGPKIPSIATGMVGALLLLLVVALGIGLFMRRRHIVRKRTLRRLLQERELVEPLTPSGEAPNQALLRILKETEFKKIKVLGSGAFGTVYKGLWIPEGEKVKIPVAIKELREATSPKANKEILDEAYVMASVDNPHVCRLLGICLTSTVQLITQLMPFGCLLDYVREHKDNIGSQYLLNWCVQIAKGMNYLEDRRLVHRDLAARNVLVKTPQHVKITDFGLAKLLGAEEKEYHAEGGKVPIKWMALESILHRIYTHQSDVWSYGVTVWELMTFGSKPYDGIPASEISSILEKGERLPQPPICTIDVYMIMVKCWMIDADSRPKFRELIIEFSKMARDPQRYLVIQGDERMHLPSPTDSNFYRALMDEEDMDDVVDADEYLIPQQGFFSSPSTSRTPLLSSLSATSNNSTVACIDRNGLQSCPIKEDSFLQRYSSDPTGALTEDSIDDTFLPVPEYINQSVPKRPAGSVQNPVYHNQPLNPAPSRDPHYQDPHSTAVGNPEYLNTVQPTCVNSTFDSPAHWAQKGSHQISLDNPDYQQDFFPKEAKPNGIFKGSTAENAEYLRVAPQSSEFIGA
# [18] = target: Follistatin-related protein 3 (Homo sapiens) (UniProt O95633); assay: FSTL3 binders on small-molecule microarrays, primary screen, biochemical, small-molecule microarray, 635 nm fluorescence (AID 1105); conditions: FSTL3 binding, higher = more signal;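 note: score merges emission near 667 nm and signal to noise per printed spot across three slides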
# Chain of Follistatin-related protein 3 (Homo sapiens) (O95633 whole entry, looked up): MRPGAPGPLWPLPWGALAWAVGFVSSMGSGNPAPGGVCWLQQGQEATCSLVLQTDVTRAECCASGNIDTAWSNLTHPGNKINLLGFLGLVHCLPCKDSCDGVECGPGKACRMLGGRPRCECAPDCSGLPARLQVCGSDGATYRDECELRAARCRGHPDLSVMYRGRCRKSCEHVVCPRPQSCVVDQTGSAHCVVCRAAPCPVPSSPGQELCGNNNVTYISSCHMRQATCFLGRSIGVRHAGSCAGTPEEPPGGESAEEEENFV
# [19] = target: Dickkopf-related protein 1 (Homo sapiens) (UniProt O94907); assay: DKK1 binders on small-molecule microarrays, primary screen, biochemical, small-molecule microarray, 635 nm fluorescence scan (AID 1106); conditions: DKK1 binding, higher = more signal;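 note: score merges emission near 667 nm with signal to noise over three replicate slides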
# Chain of Dickkopf-related protein 1 (Homo sapiens) (O94907 whole entry, looked up): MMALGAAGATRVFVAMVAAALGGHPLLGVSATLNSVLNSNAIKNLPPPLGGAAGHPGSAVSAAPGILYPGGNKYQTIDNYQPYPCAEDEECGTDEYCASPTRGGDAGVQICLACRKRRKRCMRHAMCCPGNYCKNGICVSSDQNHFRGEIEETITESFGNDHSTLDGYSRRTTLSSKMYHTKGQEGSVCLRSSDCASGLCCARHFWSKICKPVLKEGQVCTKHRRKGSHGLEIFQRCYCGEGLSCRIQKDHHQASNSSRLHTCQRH
# [20] = tested on: Inhibin beta A chain (activin A); assay: INHBA (activin A) binders on microarrays, primary screen, biochemical, small-molecule microarray, 635 nm fluorescence scan (AID 1107); conditions: small-molecule microarray binding, higher = more signal;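 note: mouse activin A protein probed at 4.33 µg/mL on printed slides; score merges bound-protein fluorescence near 667 nm with spot signal-to-noise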
Compound,composite z-score [1],z-score [2],z-score [3],z-score [4],composite z-score [5],z-score [6],composite z-score [7],composite z-score [8],composite z-score [9],composite z-score [10],composite z-score [11],composite z-score [12],composite z-score [13],z-score [14],composite z-score [15],composite z-score [16],composite z-score [17],composite z-score [18],composite z-score [19],composite z-score [20]
[N-]=[N+]=Nc1ccccc1C[C@@]1(C(=O)NCCN2CCOCC2)N=C(c2ccc(OCCCO)cc2)O[C@@H]1c1ccccc1N=[N+]=[N-],1.55,-2.36 (inactive),-14.1 (active),-0.321 (inactive),3.19,-0.485 (inactive),0.0672,0.325,0.811,0.0045,1.53,0.664,1.04,-0.222 (inactive),0.968,1.31,-0.172,0.453,0.136,0.691
CCCC[C@@H](O)C1=C(COC)C[C@H]2C(=O)N(Cc3ccccc3)C(=O)[C@H]2[C@H]1CO,0.831,0.332 (inactive),-0.677 (inactive),0.719 (inactive),0.113,0.649 (inactive),-0.241,1.18,0.788,-0.113,0.516,-0.449,-0.815,0.296 (inactive),0.822,0.464,0.26,1,0.972,0.44
O=C1OCCC=C[C@H]2OC34C=CCN(c5ccc6ccccc6c5)C(=O)[C@H]3N(CCCO)C(=O)[C@@H]4C12 (stereo not given in full),-1.63,0.312 (inactive),-0.951 (inactive),0.345 (inactive),-0.939,0.843 (inactive),-0.222,-2.16,-1.19,-0.295,0.933,-0.258,0.637,-1 (inactive),-1.62,-2.21,-1.93,-1.94,-1.8,-2.42
COC(=O)[C@@H]1N=C(c2ccc(OCCCO)cc2)O[C@@H]1C,1.28,0.464 (inactive),-0.0679 (inactive),-0.184 (inactive),-0.0276,0.98 (inactive),0.0539,0.0641,0.0599,-0.0465,-0.0756,0.017,0.795,0.04 (inactive),0.965,0.16,-0.55,-0.0372,0.0375,-0.004
C=C[C@@H](CO)N(Cc1ccc(OC)cc1)S(=O)(=O)c1ccc(Br)cc1,-0.043,-3.19 (inactive),-6.8 (inactive),-1.92 (inactive),0.268,2.31 (inactive),0.0711,-0.193,-0.731,-0.0967,-0.36,0.188,0.681,-1.21 (inactive),0.0174,0.239,-0.142,-0.0506,-0.0478,0.0176
O=C1C2C=CC(C(O)c3ccco3)N(Nc3ccccc3F)C2C(=O)N1c1ccccc1 (stereo not given),-0.281,0.252 (inactive),0.512 (inactive),-0.119 (inactive),2.46,-1.47 (inactive),0.0686,-0.221,0.569,-0.0435,0.926,0.497,1.01,0.901 (inactive),0.285,0.179,-0.14,0.338,0.326,0.75
COC(=O)[C@@]1(Cc2ccc(OC)cc2)[C@H]2c3cc(C(=O)N4CCCC4)n(CCO)c3C[C@H]2CN1C(=O)c1ccccc1,0.738,0.663 (inactive),0.544 (inactive),-0.289 (inactive),4.02,-1.41 (inactive),0.159,-0.0367,0.552,0.212,0.333,0.798,0.888,-1.14 (inactive),0.717,0.483,0.0327,0.155,-0.418,0.45
C=CC[C@H](OC(=O)Nc1ccc(SC)cc1)c1ccc(O)c2ccccc12,1.54,-23.9 (active),-19.8 (active),-1.38 (inactive),2.8,1.42 (inactive),-0.112,1.1,1.1,-0.128,0.731,-0.0313,0.296,-2.98 (inactive),0.972,1.29,0.961,1.08,0.778,0.932
C=C(/C(=C/C[C@H](OC(=O)c1ccncc1)c1ccc(CO)o1)c1cnc2ccccc2c1)C(C)C,1.52,1.22 (inactive),-1.67 (inactive),0.433 (inactive),0.947,-0.358 (inactive),0.0249,0.963,1.05,0.523,0.614,-0.173,-0.304,0.984 (inactive),1.41,1.16,0.932,1.46,0.791,1.81
NCCCCCCNC(=O)[C@@H]1C[C@@H]2C(=O)N[C@@H](CCCCN)C(=O)N2[C@@H]1c1ccc(O)cc1,1.44,-0.171 (inactive),0.142 (inactive),-1.38 (inactive),2.47,0.445 (inactive),0.362,0.367,0.549,0.217,1.32,0.13,0.462,-1.48 (inactive),0.523,0.456,0.456,0.27,1.16,0.899
